Measurements taken from PubChem BioAssay (NCI).
Compounds without any hit were thinned out: in the full panel of roughly 83,000, 20% have a hit.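 Note: values are percent growth. 100 is the growth of untreated cells, values between 100 and 0 indicate rising inhibition; between -100 and 0 indicates cell death.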 A number with no mark means an inactive call. The source made the active and inactive calls.

system: CCRF-CEM leukemia; assay: NCI-60 one-dose screen, 48 h (100 = growth as untreated, 0 = no growth, -100 = all killed); details: 10 µM unless noted
Description: Growth inhibition of the CCRF-CEM human tumor cell line is measured as a screen for anti-cancer activity. Cells are grown in 96 well plates and exposed to the test compound for 48 hours. Compounds are tested at a single concentration, which is 10^-5 M for most compounds. The reported endpoint is percent growth (GI% or GIPRCNT), where numbers from 0 - 100% represent growth inhibition, and numbers from -100% - 0 represent cell death. For example, a value of 40 represents 60% growth inhibition. A value of 0 means no net growth occurred over the course of the experiment. A value of -40 indicates 40% of cells at the beginning of the experiment died by the end of the experiment. A value of -100 means all cells are dead at the end of the experiment.
NCI-60 Human Tumor Cell Lines Screen was performed using the standard one-dose NCI protocol, which is described in more detail at https://dtp.cancer.gov/discovery_development/nci-60/default.htm.
Compounds with GIPRCNT values below 10 were considered active. Activity score was based on GIPRCNT using the following formula: […]
Score is 0 for GIPRCNT values of 100 or above, 50 for GIPRCNT values of 0, and 100 for GIPRCNT values of -100.

**Q.** How did the growth turn out when `Nc1ncc(-c2ccc3ncnc(N4CCc5cc(F)c(Cl)cc54)c3c2)cc1C(F)(F)F` was run?
**A.** The growth was 28.2%.

**Q.** With `O=C(Nc1ncc(Cc2ccc(Cl)cc2)s1)c1ccc2c(c1)OCCO2` as the molecule, how does the growth read?
**A.** The growth was 15.4%.

**Q.** How did the growth turn out when `COc1cc(/C=C2\C(=O)N(CCOc3cc(O)c4c(=O)cc(-c5ccccc5)oc4c3)c3ccccc32)cc(OC)c1O` was run?
**A.** The growth was 49.6%.

**Q.** With `Cc1ccc2c(c1)CC(O)CC1C(=O)N(CCO)CC(=O)N21` (stereo not given) as the molecule, how does the growth read?
**A.** The growth was 104%.

**Q.** With `Cc1ccc2c(n1)C[C@H](C(C)(C)O)CC[C@H]2C` as the molecule, how does the growth read?
**A.** The growth was 106%.

**Q.** Which growth does the source give for `COc1ccc(C2=C/C(=C\c3ccccc3O)C(=O)N2Cc2ccccc2)cc1` here?
**A.** The growth was 73.4%.

**Q.** For `COc1ccc(NC(=O)CSc2oc(-c3ccccc3)nc2S(=O)(=O)c2ccc(Cl)cc2)c(OC)c1`, which growth is on record?
**A.** Its growth is 89.1%.

**Q.** `Cc1ccccc1NC(=O)c1sc2nc3c(cc2c1N)CCCC3` was tested. Which growth did it give?
**A.** Its growth is 20.9%.

**Q.** How did the growth turn out when `CCCCCCCCOC(=O)c1c(C)[nH]c(/C=C2\N=C(c3ccc[nH]3)C=C2OC)c1C` was run?
**A.** The growth was 17.7%.

**Q.** Which growth does the source give for `C=CCn1c(SCC(=O)Nc2ccc(C(=O)/C=C/c3ccc(Cl)cc3)cc2)nnc1-c1ccccc1` here?
**A.** Its growth is 85.6%.

**Q.** Which growth does the source give for `Nc1ncc(-c2ccc3ncnc(N4CCc5cc(F)c(Cl)cc54)c3c2)cc1C=O` here?
**A.** The growth was 18.4%.

**Q.** `O=C(Nc1ccccc1C(F)(F)F)C1=NCCCCN1` was tested. Which growth did it give?
**A.** Its growth is 102%.

**Q.** For `COc1ccc2c(c1)c(-c1nc(-c3cn(C)c4ccncc34)cs1)cn2C`, which growth is on record?
**A.** The growth was -27.9% (active).

**Q.** `O=C(/C=C/c1ccco1)c1ccc(Nc2ccnc3cc(Cl)ccc23)cc1` was tested. Which growth did it give?
**A.** Its growth is 45.1%.

**Q.** How did the growth turn out when `COCCn1cc(-c2nc(-c3cc4cccnc4n3C)cs2)c2cc(OC)ccc21` was run?
**A.** The growth was 28.8%.

**Q.** `O=C(Nc1ncc(Cc2ccccc2Cl)s1)c1ccc2c(c1)OCCO2` was tested. Which growth did it give?
**A.** The growth was 6.45% (active).

**Q.** With `CCn1c2ccccc2c2cc(C(O)c3cccc4ncccc34)ccc21` (stereo not given) as the molecule, how does the growth read?
**A.** The growth was 8.21% (active).

**Q.** Which growth does the source give for `CN1C(=O)N(C)C2C1NN=c1s/c(=C\c3ccc(F)cc3)c(=O)n12` (stereo not given) here?
**A.** The growth was 18.1%.

**Q.** How did the growth turn out when `COc1ccc(S(=O)(=O)N(C)c2oc(-c3ccc(Cl)cc3)nc2C#N)cc1` was run?
**A.** The growth was 72.2%.

**Q.** Which growth does the source give for `NCCCCCNc1noc(Cc2c[nH]c3cc(Br)ccc23)n1` here?
**A.** The growth was 2.39% (active).

**Q.** Which growth does the source give for `COc1cc(CNC(=O)CCCC/C=C/C(C)C)ccc1OCc1cn(-c2ccc(C(F)(F)F)cc2)nn1` here?
**A.** Its growth is 68.8%.

**Q.** Which growth does the source give for `CC(C)c1nc(N(C)S(C)(=O)=O)nc(-c2ccc(F)cc2)c1/C=C/C(=O)C[C@@H](O)CC(=O)O` here?
**A.** Its growth is 102%.

**Q.** For `CN(CCNc1ccc(C(=N)N)cc1)c1ccc(C(=N)N)cc1`, which growth is on record?
**A.** The growth was 7.18% (active).

**Q.** `Cc1[nH]c(C(=O)Nc2ccccc2OC2CCNC2)c(Cl)c1Cl` (stereo not given) was tested. Which growth did it give?
**A.** Its growth is 59.3%.

**Q.** With `CC1=C2[C@@H](CC1)[C@]1(C)O[C@@](C(C)C)(C[C@H]1OC(=O)CO)[C@H]2OC(=O)CCCc1ccccc1` as the molecule, how does the growth read?
**A.** Its growth is 31.8%.

**Q.** With `COC(=O)c1nc(-c2ccc(C)cc2)oc1N1CCOCC1` as the molecule, how does the growth read?
**A.** Its growth is 85%.

**Q.** Which growth does the source give for `O=C(CNc1ncco1)Nc1ccc(S(=O)(=O)c2ccc(NC(=O)CNc3ncco3)cc2)cc1` here?
**A.** Its growth is 0.572% (active).

**Q.** With `CN1CCN(c2ccc(Nc3ncc4[nH]c(=O)n(Cc5ccccc5N)c4n3)cc2)CC1` as the molecule, how does the growth read?
**A.** The growth was 96.4%.

**Q.** With `O=C(Oc1ccccc1)c1cc(O)c(O)c(O)c1` as the molecule, how does the growth read?
**A.** The growth was 26.6%.

**Q.** For `Cc1c(C(=O)C(SC(=S)N2CCOCC2)SC(=S)N2CCOCC2)nnn1-c1ccc([N+](=O)[O-])cc1`, which growth is on record?
**A.** Its growth is 67.9%.

**Q.** `Cc1c(C)c2c(c(C)c1OC(=O)CCC(=O)[O-])CCC(C)(CCCCCCCCCCC[P+](c1ccccc1)(c1ccccc1)c1ccccc1)O2` (stereo not given) was tested. Which growth did it give?
**A.** The growth was 0.344% (active).

**Q.** Which growth does the source give for `CC/C(=C(/c1ccc(Cl)cc1)c1ccc(OCCN(CC)CC)cc1)c1ccc(OC)cc1` here?
**A.** Its growth is 24.3%.

**Q.** For `C/C=C(/C)C(=O)O[C@@H]1CC(C)(C)CC2C34OC(=O)[C@@]21CC[C@@]3(C)[C@]1(C)CCC2C(C)(C)C(=O)CC[C@]2(C)C1C[C@@H]4O` (stereo not given in full), which growth is on record?
**A.** Its growth is 36.3%.

**Q.** `O=C1CCC(C(=O)N/N=C/c2ccc([N+](=O)[O-])cc2)N1` (stereo not given) was tested. Which growth did it give?
**A.** Its growth is 97%.

**Q.** With `COC(CCP(=O)(c1ccccc1)c1ccccc1)(C(=O)c1ccccc1)c1ccccc1` (stereo not given) as the molecule, how does the growth read?
**A.** Its growth is 35.4%.

**Q.** `Cc1ccc2nc(/C=C/c3ccc(N(C)C)cc3)cc(C)c2c1` was tested. Which growth did it give?
**A.** The growth was 17.1%.

**Q.** How did the growth turn out when `CCOC(=O)C1=C(c2ccccc2)N=C2SC=C(c3cccc([N+](=O)[O-])c3)N2C1c1ccc(O)cc1` (stereo not given) was run?
**A.** The growth was 98.1%.

**Q.** For `CC(=O)O[C@H]1C[C@@]2(C)[C@@H](C[C@@H](O)[C@H]3[C@@]4(C)CC[C@H](N5CCCC5)[C@@H](C)[C@@H]4CC[C@@]32C)/C1=C(\CCC=C(C)C)C(=O)O`, which growth is on record?
**A.** Its growth is 42.8%.

**Q.** How did the growth turn out when `O=C(Nc1ccc(Oc2cccc(F)c2)c(Cl)c1)c1cnccn1` was run?
**A.** The growth was 18.4%.

**Q.** With `CCCNNC(=O)c1ccc(CNC(=O)/C=C/c2ccccc2)cc1` as the molecule, how does the growth read?
**A.** The growth was 27.3% [2.5 µM].
